According to PubChem BioAssay AID1851 (National Center for Advancing Translational Sciences (NCATS), 2009):
In all, about 16,000 compounds went through this assay and about 2,600 (16%) were called active. Another 20% or so got no clear call; they are omitted. A selection follows. Unmarked numbers belong to inactive results. The call rests on the fitted dose curve; in most records, active means well fitted curve in the direction sought with a large enough effect; inconclusive means small, poorly fitted or top-dose-only effect, or effect the other way; inactive means no such curve, though single readings can be large or run the other way.

target: Cytochrome P450 2D6 (Homo sapiens) (UniProt P10635); assay: Cytochrome panel assay with activity outcomes; details: recombinant CYP, pro-luciferin dealkylation, luminescence, p450-cyp2d6; series mostly up to 57.1 µM
Sequence (P10635 whole entry, looked up): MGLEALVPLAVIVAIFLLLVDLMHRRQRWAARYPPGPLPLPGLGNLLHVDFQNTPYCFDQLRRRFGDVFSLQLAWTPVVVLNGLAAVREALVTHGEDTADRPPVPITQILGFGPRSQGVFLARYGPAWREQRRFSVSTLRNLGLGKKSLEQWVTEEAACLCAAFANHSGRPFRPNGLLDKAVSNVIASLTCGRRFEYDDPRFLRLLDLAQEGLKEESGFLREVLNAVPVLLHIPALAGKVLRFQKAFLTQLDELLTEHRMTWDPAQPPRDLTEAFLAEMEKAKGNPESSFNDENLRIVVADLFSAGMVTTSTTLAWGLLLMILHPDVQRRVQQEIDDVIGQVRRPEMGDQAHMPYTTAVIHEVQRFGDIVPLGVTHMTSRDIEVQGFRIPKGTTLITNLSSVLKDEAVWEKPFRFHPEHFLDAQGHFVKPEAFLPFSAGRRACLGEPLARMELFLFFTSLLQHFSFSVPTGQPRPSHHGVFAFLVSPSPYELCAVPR
On the % scale 0 is the no-effect control and ±100 the full control effect.

SMILES | AC50 | activity, negative = inhibition
CN1CC[C@H](CN2c3ccccc3Sc3ccccc32)C1 | 0.126 µM (active) | 
COc1ccc(CSC2=C(C#N)C(=O)NC3(CCCCC3)S2)cc1 |  | -3.33% [at 11.4 µM]
CC(=O)NCCNc1ncncc1-c1ccccc1C(F)(F)F | inactive | 
COc1ccccc1CN1CC[C@@]2(CCCN(C(C)=O)C2)C1 | 3.16 µM (active) | 
CCOc1cc2[nH]c(=S)n(CCCC(=O)NCc3ccco3)c(=O)c2cc1OCC | inactive | 
NC(=O)CSc1nc2sc(-c3ccccc3)cc2c(=O)n1N | inactive | 
O=C(CN1CCN(c2ncccn2)CC1)NCCC1=CCCCC1 | 2.82 µM (active) | 
CC(=O)NC1=NN(c2ccccc2)C(=O)C1 | inactive | 
COc1ccc(NC(=O)N2CCCC3(CCN(C(=O)c4cc(C(F)(F)F)cc(C(F)(F)F)c4)CC3)C2)cc1 | inactive | 
CN(Cc1cc(Cl)cc(Cl)c1O)Cc1c(O)ccc2ccccc12 | 1.26 µM (active) | 
CCNc1ncc2nc(-c3ccccc3)c(=O)n(CCc3ccccc3)c2n1 | 10 µM (active) | 
COc1ccc2c(C=Nc3c(C)n(C)n(-c4ccccc4)c3=O)c(O)n(Cc3ccco3)c(=O)c2c1 | inactive | 
COc1ccc(-c2noc(N(C)CC(=O)Nc3cccc(C(F)(F)F)c3)n2)cc1 | 35.5 µM (active) | 
COc1ccc(N(C(=O)COc2ccccc2OC)S(=O)(=O)c2ccc(C)cc2)cc1 | inactive | 
FC(F)(F)c1ccccc1-c1ccc2ncnc(N3CCOCC3)c2c1 | inactive | 
O=c1[nH]ccc2c(O)cccc12 | inactive | 
O=C(O)c1ccc(Sc2nnnn2-c2ccccc2)c([N+](=O)[O-])c1 | inactive | 
COC(=O)c1ccc(-n2cncn2)c(F)c1 | inactive | 
N#Cc1c(NC(=O)CCN2C(=O)c3ccccc3C2=O)oc(-c2ccccc2)c1-c1ccccc1 | inactive | 
CC(=O)NNC(=O)C(O)(c1ccccc1)c1ccccc1 | inactive | 
Cc1cc(C)nc(SCCc2cccc[n+]2C)n1 |  | -2.83% [at 11.4 µM]
O=[N+]([O-])c1cccc(/C(=N/N=C/c2ccccc2Br)C23CN4CN(CN(C4)C2)C3)c1 | inactive | 
Fc1ccc(C2CC(c3ccco3)=NN2c2ccccc2)cc1 (centres undefined) | 8.91 µM (active) | 
CNc1csc(C)c(C)c1=O | inactive | 
Nc1ccc(CCNc2ncnc3c2ncn3[C@@H]2O[C@@H](CO)[C@H](O)[C@@H]2O)cc1 | inactive | 

SMILES | AC50 | activity, negative = inhibition
CNC(=S)N1CCN(c2ccccc2OC)CC1 | inactive | 
O=C(NC(=S)Nc1nc(-c2ccc(Br)cc2)cs1)c1cccnc1 | inactive | 
Cc1cc2c(cc1S(N)(=O)=O)S(=O)(=O)CCC2 | inactive | 
O=C(c1ccco1)N1CCC2(CC1)CN(C(c1ccccc1)c1ccccc1)C2 | 1.26 µM (active) | 
O=C(CSc1ccc(Cl)cc1)Nc1ccc(N2CCN(c3ccccc3)CC2)c(F)c1 | inactive | 
O=C(CCn1nc(-c2ccc(Cl)cc2)ccc1=O)NCc1ccccn1 | inactive | 
O=C(O)CSc1ncnc2sc3c(c12)CCC3 | inactive | 
O=C(Nc1cccc(C(=O)Nc2ccc(S(=O)(=O)O)c3cc(S(=O)(=O)O)cc(S(=O)(=O)O)c23)c1)Nc1cccc(C(=O)Nc2ccc(S(=O)(=O)O)c3cc(S(=O)(=O)O)cc(S(=O)(=O)O)c23)c1 | inactive | 
COc1ccc(-c2cc(C(=O)NCc3cccnc3)no2)cc1OC | inactive | 
Nc1ccccc1Nc1ccccc1 | 22.4 µM (active) | 
Cc1ccc(NC(=O)CCc2c(C)nc3ncnn3c2C)nc1 | inactive | 
COc1ccc(-n2c(=O)c(-c3cccs3)nc3cncnc32)cc1 | inactive | 
COC(=O)c1c(-c2cc(OC)c(OC)c(OC)c2)c2ccc(OCc3ccccn3)cc2c(=O)n1-c1ccc(N)cc1 | inactive | 
N#C/C(=C/N1CCOCC1)c1ccccc1 | inactive | 
Cc1cccc(NC(=S)NNC(=O)CCn2cc(C)cn2)c1 | inactive | 
C[C@H](N)C(=O)OC(C)(C)Cc1ccc(Cl)cc1 | 12.6 µM (active) | 
COCCn1c(=O)c(-c2cn(C)c3ccccc23)nc2cnc(N3CCNCC3)nc21 | inactive | 
CSc1nc(N)nc(-c2cccs2)c1C#N | inactive | 
O=C(CSC1=NCCN1)Nc1ccccc1 | 1.58 µM (active) | 
O=c1[nH]c(=S)[nH]c(-c2ccccc2)c1Cc1c(O)ccc2ccccc12 |  | -6.41% [at 11.4 µM]
COc1ccc(C)cc1NC(=O)c1cc2cc3ccc(C)cc3nc2o1 | inactive | 
CC1CCCN(C/C=C/c2ccccc2[N+](=O)[O-])C1 (centres undefined) | 1 µM (active) | 
COc1cc2nncc(SCc3ccc(Cl)c(Cl)c3)c2cc1OC |  | 1.56% [at 11.4 µM]
O=C(O)c1cc2c(cc1S(=O)(=O)O)[C@H]1[C@@H]([C@H]3[C@H]2[C@@]2(Cl)C(Cl)=C(Cl)[C@]3(Cl)C2(Cl)Cl)[C@]2(Cl)C(Cl)=C(Cl)[C@@]1(Cl)C2(Cl)Cl |  | -3.51% [at 11.4 µM]
CC(=O)c1cccc(NC=C2C(=O)OC3(CCCCC3)OC2=O)c1 | inactive | 

SMILES | AC50 | activity, negative = inhibition
CC(=O)N1CCC2(CCCN(C(c3ccccc3)c3ccccc3)C2)CC1 | 7.94 µM (active) | 
O=P(O)(O)O[C@@H]1O[C@H](CO)[C@@H](O)[C@H](O)[C@@H]1O |  | 9.85% [at 11.4 µM]
O=C(/C=C/c1cc2c(cc1Br)OCO2)NCc1ccc(Cl)cc1 | inactive | 
CC(C)C(O)(C(C)C)C(C)C |  | 8.61% [at 11.4 µM]
CC(C)C(=O)Cc1ccc2ccccc2n1 |  | 5.06% [at 11.4 µM]
COc1cccc(OC)c1C(=O)Nc1cc(C)on1 | inactive | 
COc1ccc(CNc2ncncc2-c2cccc(C#N)c2)c(OC)c1 | 5.01 µM (active) | 
COc1ccc(CCN2C(=O)C(O)=C(C(=O)c3ccco3)C2c2cccs2)cc1OC (centres undefined) | inactive | 
BrC(c1cccc2ccccc12)c1cccc2ccccc12 |  | 11.2% [at 11.4 µM]
COc1cc(C)cc(OC)c1/C=C\C(=O)O |  | 2.34% [at 11.4 µM]
Cc1ccccc1NC(=O)c1cnc(Nc2nc3ccccc3s2)nc1C | inactive | 
O=C(Nc1ccc(-c2csc(-c3ccccc3)n2)cc1)c1ccccc1Cl | inactive | 
CC(C)NC(=O)N1CC2(CCN(C(=O)c3cc(C(F)(F)F)cc(C(F)(F)F)c3)CC2)C1 | 0.251 µM (active) | 
CCOC(=O)c1ccc(N/C=C/C(=O)c2ccc(OC)cc2)cc1 | inactive | 
O=c1cnc2cnc(N3CCNCC3)nc2n1Cc1ccc(F)cc1 | inactive | 
Cc1ccc(S(=O)(=O)N(C)c2cc(S(=O)(=O)N3CCC(C)CC3)c(C)cc2C)cc1 | inactive | 
Cc1ccccc1C(=O)Nc1cccc(NC(=S)NC(=O)c2cccs2)c1 | inactive | 
CS(=O)(=O)c1nc(-c2ccccc2)cc(-c2ccccc2)c1C#N | inactive | 
O=C1CCCC=C1[C@H](O)c1ccc([N+](=O)[O-])cc1 |  | -11.2% [at 11.4 µM]
CCOC(=O)Cc1c(C)nc2c(C#N)c[nH]n2c1=O | inactive | 
CCC(=O)N[C@@H]1CCc2cccc(OC)c2C1 | inactive | 
CN(C)c1ccc(-c2ccc3ncnc(NC4CC4)c3c2)cc1 | inactive | 
CC(C)(C)c1ccc(C(=O)Nc2ccc(NC(=O)c3ccco3)cc2)cc1 | inactive | 
CN1C(=O)CC[C@@H]1c1cccnc1 | inactive | 
CCOC(=O)N1N=C(c2ccccc2)CC1(O)C(F)(F)F (centres undefined) | inactive | 

SMILES | AC50 | activity, negative = inhibition
Cc1ccc(/C=N/NC(=O)CSc2nc3nc(C)cc(C)n3n2)cc1 | inactive | 
Brc1ccc([C@H]2CN3CCSC3=N2)cc1 | inactive | 
Cc1ccc(C(=O)NC(=S)Nc2cccc3nsnc23)cc1 | inactive | 
COc1cc(CN2CCN(C(=O)CC(C)C)CC2)cc(OC)c1OC | inactive | 
COC(=O)C(C(=O)OC)C(C[N+](=O)[O-])c1ccc(OC)c(OC)c1 (centres undefined) | inactive | 
COC(=O)[C@@]1(Cc2ccc(OC)cc2)[C@@H]2[C@@H](CC(=O)[C@H]2CC(=O)C(=O)N(C)C)CN1C(=O)c1ccccc1 | inactive | 
C[C@@H]1O[C@@H](n2cc(F)c(=O)[nH]c2=O)[C@H](O)[C@@H]1O | inactive | 
CC1(C)C(=O)C(c2ccccc2)=C2CN3C(=O)N(CCc4ccccc4)C(=O)C3(Cc3ccc(C(F)(F)F)cc3)C=C21 (centres undefined) | inactive | 
CCCc1nc(SCC(=O)NNC(=O)C2CCCCC2)c2ccccc2n1 | inactive | 
COC(=O)[C@H]1C[C@@H]1[C@H](NC(=O)c1cnccn1)c1ccccc1 | inactive | 
O=C(O)CCCCCNC(=O)c1ccncc1 | inactive | 
Cc1nc2ccccn2c1/C(O)=C1\C(=O)C(=O)N(CCN2CCOCC2)C1c1cccnc1 (centres undefined) | inactive | 
COc1ccc(Nc2nc(N3CCCCC3)c3ccccc3n2)cc1 | 1.58 µM (active) | 
O=C1C2=C(Nc3cc([N+](=O)[O-])ccc3N2)O[C@@H]1c1ccc([C@H]2OC3=C(Nc4ccc([N+](=O)[O-])cc4N3)C2=O)cc1 |  | -7.54% [at 11.4 µM]
O=C(O)/C(=C\c1ccccc1)c1ccccc1 |  | -2.29% [at 11.4 µM]
O=C(NCCCN1CCN(C2CCCCC2)CC1)Nc1ccccc1C(F)(F)F | 5.01 µM (active) | 
CC(C)NC(=O)C(C)n1cccc1C(=O)c1ccccc1 (centres undefined) | inactive | 
N=C(N)SCCc1ccc(OCc2ccc([N+](=O)[O-])cc2)cc1 | inactive | 
CC(=O)Oc1ccc(C(c2ccc(OC(C)=O)cc2)c2ccccn2)cc1 | inactive | 
Cc1cc2cccc(C)c2nc1SCC(=O)N(C)c1nc(-c2ccccc2)cs1 | inactive | 
CNc1cc(CSC)nc(SCc2ccc(Cl)c(Cl)c2)n1 | 28.2 µM (active) | 
O=C(NCc1cc(F)cc2c1OCCO2)[C@H]1C[C@@H]1[C@H](NP(=O)(c1ccccc1)c1ccccc1)c1ccccc1 | inactive | 
COc1ncc2nc(-c3cn(C)c4ccccc34)c(=O)n(-c3ccccc3)c2n1 | inactive | 
CN(C)c1ccc(/C=C2/C(=O)Nc3ccccc32)cc1 | inactive | 
